FadD28 binding: inhibitors of Mycobacterium tuberculosis FadD28 bisubstrate binding; hit rate 0.22% among 360,000; inhibition, % at 12.5 µM; FadD28 bisubstrate probe binding, fluorescence polarization; in the data active = inhibition above about 8.5%, passing the limit was not always enough; inconclusive = no clear call, values can overlap the other calls
3CLpro inhibitor: SARS-CoV 3CLpro protease inhibition; hit rate 0.14% among 290,000; AID 1706; recombinant SARS-CoV 3CLpro, quenched FRET peptide cleavage; P0C6X7; inhibition, % at 6 µM; in the data active = inhibition above about 12%
Mtb FBA inh: inhibits M. tuberculosis FBA enzyme. hit rate 2.3% among 360,000. AID 588726. inhibition, % at 1 µM. purified M. tuberculosis FBA, fluorescence read-out; in the data active = inhibition above about 27%;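 also: 0% = vehicle and 100% = reference inhibitor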
Target sequence (P9WQA3 whole entry, looked up): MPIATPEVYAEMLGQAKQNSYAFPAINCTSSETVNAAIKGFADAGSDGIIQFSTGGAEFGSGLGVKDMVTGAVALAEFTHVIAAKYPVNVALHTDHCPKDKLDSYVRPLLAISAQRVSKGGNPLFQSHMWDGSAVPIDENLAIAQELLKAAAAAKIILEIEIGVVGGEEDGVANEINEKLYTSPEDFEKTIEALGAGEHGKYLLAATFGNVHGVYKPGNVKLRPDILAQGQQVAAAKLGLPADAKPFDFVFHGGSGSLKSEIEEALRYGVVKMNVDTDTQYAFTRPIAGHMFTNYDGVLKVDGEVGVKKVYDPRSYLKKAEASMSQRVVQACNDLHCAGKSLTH
BioA inh: inhibitors of Mycobacterium tuberculosis BioA enzyme. AID 602481. purified M. tuberculosis BioA enzyme, plate reader. inhibition, % at 9.99 µM. hit rate 0.096% among 360,000; in the data active = inhibition above about 40%; inconclusive = no clear call, values can overlap the other calls
GDH-TPI inh: inhibits GDH-TPI coupling enzymes, artifact for Mtb FBA screen; GDH-TPI coupled enzyme counterscreen, NADH absorbance; hit rate 1.2% among 360,000; inhibition, % at 4.8 µM; in the data active = inhibition above about 30%;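 also: 0% = DMSO wells and 100% = wells lacking the enzyme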
The depositor's hits bear a star; ? = inconclusive; . = no result given; + = active, no number. The list is not random: actives were taken first. Their share in the collection is about 3.1%.

SMILES | FadD28 binding | 3CLpro inhibitor | Mtb FBA inh | BioA inh | GDH-TPI inh
NC(=S)N/N=C/c1ccc(-c2ccccc2)o1 | -6.1 | 0.4 | -3.0 | . | 12.1
CC1=NN(c2cccc(C(=O)O)c2)C(=O)/C1=C\C=C\c1ccco1 | 11.3* | 4.6 | -12.2 | -1.0 | 3.0
CN(C)CCCNc1nc(N)c([N+](=O)[O-])c(NCCO)n1 | -2.8 | 7.4 | -2.8 | -0.5 | 38.2*
O=C(C[C@H]1C[C@H]2c3cc(NS(=O)(=O)c4ccc(F)cc4)ccc3O[C@H]2[C@@H](CO)O1)NCC(F)(F)F | . | . | . | 0.1 | .
CC(C)(C)c1ccc2c(c1)OC(C(=O)N/N=C\c1ccc(-c3cccc(C(=O)O)c3)o1)CO2 (configuration not stated) | -0.5 | 7.7 | 9.1 | . | 38.7*
O=C(O)c1ccc2c3c(cccc13)C(=O)N(c1ccccc1)C2=O | 1.4 | 0.2 | 0.6 | -0.7 | 15.7
Cc1cc(C)nc(NS(=O)(=O)c2ccc(N/C=C\C(=O)c3ccc(Cl)cc3)cc2)n1 | 1.9 | 5.7 | 3.1 | -2.1 | 31.5*
CN1C[C@H](CO)C=C2c3cccc4[nH]cc(c34)C[C@H]21 | 2.2 | -9.8 | 171.6* | -6.0 | 8.8
O=C(C[C@H]1CC[C@H](NC(=O)CC2CC2)[C@@H](CO)O1)NCc1ccc(-c2ccccc2)cc1 | . | . | . | -0.9 | .
CCn1c(=NC(=O)CN2C(=O)CCC2=O)sc2c(OC)ccc(OC)c21 | -1.4 | 2.1 | 2.1 | -1.1 | 21.1
CN(C)S(=O)(=O)c1ccc(C(=O)Nc2nnc(-c3cccs3)o2)cc1 | -0.7 | -3.3 | 2.8 | . | 12.3
Fc1ccc(-c2nc3ccccn3c2NCc2ccc3c(c2)OCO3)cc1 | -2.0 | 1.5 | 39.4* | 0.2 | 14.8
COC(=O)C1=CN(C2CC2)C=C(C(=O)OC)C1c1ccccc1OC | -0.7 | 0.5 | 156.6* | . | 7.6
COc1cccc(C(=O)OCCCOC(=O)c2cccc(OC)c2OC)c1OC | -4.5 | -2.3 | -2.1 | 0.8 | 0.0
Cn1nc(N)c2c(-c3ccc(Cl)cc3)c(C#N)c(N)nc21 | 1.0 | -3.9 | 3.1 | 0.5 | 13.6
C[C@@H]1CCCCO[C@H](CN(C)C(=O)Nc2ccc3c(c2)OCO3)[C@H](C)CN([C@H](C)CO)C(=O)c2cc(NC(=O)CCC(F)(F)F)ccc2O1 | . | . | . | 1.6 | .
CCOc1cc(C2C3=C(CCCC3=O)N(CC(=O)O)C3=C2C(=O)CCC3)ccc1OC | -5.2 | 0.0 | -0.2 | -0.2 | 7.0
O=C(NN=Cc1ccc(F)cc1)C1CC1 | 1.1 | . | 1.9 | -0.8 | 0.5
CC(NC(=O)c1ccccc1N)c1ccccc1 (configuration not stated) | -4.7 | 1.5 | 46.9* | . | -5.4
O=C(c1ccncc1)c1ccc(N2CCN(C3CC(=O)N(Cc4cccs4)C3=O)CC2)cc1 (configuration not stated) | -0.3 | 2.4 | -4.5 | -0.2 | 38.0*
CCCC(=O)Nc1ccc2c(c1)C(=O)N(C)C[C@H](OC)[C@@H](C)CN(C(=O)c1ccncc1)[C@H](C)CO2 | . | . | . | -0.8 | .
O=C(Nc1ccc(Cl)cc1)N[C@@H]1CC[C@@H](CCNC(=O)c2ccccc2F)O[C@@H]1CO | . | . | . | -1.8 | .
C[C@@H]1CN([C@H](C)CO)C(=O)Cc2cc(NS(=O)(=O)c3cccs3)ccc2O[C@@H]1CN(C)S(=O)(=O)c1ccccc1 | . | . | . | -3.2 | .
COCCN(C(=O)Cn1nnc2ccccc21)C(C(=O)NC1CCCCC1)c1ccc(OC)cc1OC (configuration not stated) | -1.5 | 4.0 | 3.9 | 1.2 | 1.2
C[C@H](CO)N1C[C@H](C)[C@@H](CN(C)S(=O)(=O)c2ccccc2)Oc2ccc(NC(=O)Nc3cccc4ccccc34)cc2CC1=O | . | . | . | -1.8 | .
SMILES | FadD28 binding | 3CLpro inhibitor | Mtb FBA inh | BioA inh | GDH-TPI inh
O=C(N[C@H]1CC[C@H](CCn2cc(-c3cccnc3)nn2)O[C@H]1CO)c1ccccc1F | . | . | . | 7.3 | .
CN(C)CC(=O)Nc1ccc2c(c1)[C@H]1C[C@@H](CC(=O)NCc3ccccc3)O[C@H](CO)[C@H]1O2 | . | . | . | 0.8 | .
CCCn1c(-c2ccc[nH]c2=O)nc2ccccc21 | -2.6 | 1.5 | 151.5* | -0.2 | 3.0
O=C(C[C@@H]1CC[C@@H]2[C@H](COC[C@H](O)CN2CCc2ccccc2)O1)NCCCN1CCOCC1 | . | . | . | -0.5 | .
Nc1nc(NCCO)nc(NCC2CCCO2)c1[N+](=O)[O-] (configuration not stated) | -2.1 | -1.5 | -1.0 | 1.5 | 37.4*
Cc1ccc(-c2cnc3c(c2)C(=O)N([C@@H](C)CO)C[C@H](C)[C@H](CN(C)Cc2ccccc2C(=O)O)O3)cc1 | . | . | . | 1.0 | .
COc1cc(C(C)=O)ccc1OC(=O)c1cc2cccc(OC)c2oc1=O | -0.9 | 7.8 | -1.6 | -1.4 | 56.8*
Cc1ccc(C(=O)/C=C\NCc2ccccc2)cc1 | 1.0 | 1.8 | 0.6 | . | 28.8
CCCc1c(O)c2ccccc2n(-c2ccccc2)c1=O | -0.2 | 1.5 | 44.7* | -3.5 | 13.8
C[C@@H]1CN([C@H](C)CO)C(=O)Cc2cc(NC(=O)Cc3ccccc3)ccc2O[C@H]1CN(C)C | . | . | . | 2.6 | .
CSc1ccccc1NC(=O)Nc1ccc(Cl)cc1 | 0.4 | 3.2 | -0.4 | . | 0.0
O=C1N/C(=N\S(=O)(=O)Cc2ccccc2)S/C1=C/c1cc([N+](=O)[O-])ccc1O | 15.4* | -2.1 | -34.0 | . | 39.2*
COc1ccc2cc(C(=O)C3CCCN(C(=O)Cc4c(C)noc4C)C3)ccc2c1 (configuration not stated) | -2.6 | 4.8 | 181.7* | 1.9 | 12.8
COc1ccc(C(=O)c2ccc(N(C)C)cc2)c(OC)c1 | -0.8 | 0.7 | -0.1 | -0.3 | 30.9*
Cc1cc(C)nc(NS(=O)(=O)c2ccc(N/C=C3\CCCC3=O)cc2)n1 | -0.6 | 2.0 | -0.4 | -1.7 | 36.8*
O=C(CNC(=O)OCc1ccccc1)Oc1ccc2ccc(=O)oc2c1 | 0.3 | -1.7 | + | -0.8 | 13.3
COC(=O)c1ccc(COc2ccc(/C=N/Nc3nc(C)cc(=O)[nH]3)cc2)cc1 | -0.8 | -1.8 | -0.2 | -1.2 | 36.4*
CCN(CC)c1ccc(/C=N/N2CCOCC2)cc1 | -2.4 | -0.4 | -0.5 | -0.7 | 42.7*
Cc1nn(-c2ccccc2)c(C)c1-c1cc(C(=O)N/N=C/c2ccc(O)cc2)[nH]n1 | -2.6 | 1.2 | 5.0 | . | 43.9*
O=C(c1ccco1)c1cc2c(ccc3ccccc32)oc1=O | -2.2 | -0.1 | 4.0 | -0.8 | 13.6
C=C(C)Cn1c2ccc(NC(=O)NCCc3cccs3)cc2c(=O)n1C | 0.2 | . | 181.9* | 2.4 | 8.9
C[C@H]1CN([C@@H](C)CO)C(=O)c2cc(-c3ccccc3F)cnc2O[C@@H]1CN(C)C(=O)CN(C)C | . | . | . | -1.3 | .
COc1cc2c(cc1OC)-c1cc(NC3CCCC3)nc(=O)n1CC2 | -0.9 | -4.9 | 5.8 | 0.3 | 26.7
Cc1ccc2cc(C#N)c(NCc3ccco3)nc2c1 | 0.0 | -4.0 | 116.1* | 0.3 | 5.0

Bioassay records deposited in PubChem BioAssay by several laboratories.
